# The campaign covered roughly 5,500 compounds. About 2,000 (36%) were called active. Roughly 18% stayed inconclusive and do not appear here. This is one part of the list. A number with no mark means an inactive call. Rule as the data show it: active = normalized growth mostly below about 0.91 (no sharp cut-off); inconclusive = no clear call, values can overlap the other calls; inactive = mostly above about 0.92.
# Experiment: chemical genetic growth profiling, strain panel (AID 1159580);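 also: tested at 20 µM; growth read once vehicle control cultures reached saturation at 30 °C; 1 = growth at the plate median or of vehicle wells; lower values mean less growth of the strain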
# Settings: growth OD
# [1] = S. cerevisiae deletion strains, locus YHR030C, strain SLT2, hits give low values
# [2] = S. cerevisiae deletion strains, locus YJL187C, strain SWE1, hits give low values
smiles,measurement,setting,value
O=C(O)c1ccccc1,normalized growth,"S. cerevisiae deletion strains, locus YAL021C, strain ccr4, hits give low values",0.97
same,normalized growth,"S. cerevisiae deletion strains, locus YAL026C, strain drs2, hits give low values",0.962
same,normalized growth,"S. cerevisiae deletion strains, locus YAL030W, strain snc1, hits give low values",0.977
same,normalized growth,"S. cerevisiae deletion strains, locus YBL061C, strain skt5, hits give low values",0.975
same,normalized growth,"S. cerevisiae deletion strains, locus YBR009C, strain hhf1, hits give low values",0.981
same,normalized growth,"S. cerevisiae deletion strains, locus YBR023C, strain chs3, hits give low values",0.981
same,normalized growth,"S. cerevisiae deletion strains, locus YBR171W, strain sec66, hits give low values",0.957
same,normalized growth,"S. cerevisiae deletion strains, locus YBR231C, strain swc5, hits give low values",0.974
same,normalized growth,"S. cerevisiae deletion strains, locus YBR279W, strain paf1, hits give low values",0.981
same,normalized growth,"S. cerevisiae deletion strains, locus YCL011C, strain gbp2, hits give low values",0.954
same,normalized growth,"S. cerevisiae deletion strains, locus YCL016C, strain dcc1, hits give low values",0.962
same,normalized growth,"S. cerevisiae deletion strains, locus YCL061C, strain MRC1, hits give low values",0.966
same,normalized growth,"S. cerevisiae deletion strains, locus YCL069W, strain vba3, hits give low values",0.986
same,normalized growth,"S. cerevisiae deletion strains, locus YCR088W, strain abp1, hits give low values",0.996
same,normalized growth,"S. cerevisiae deletion strains, locus YDL005C, strain med2, hits give low values",0.973
same,normalized growth,"S. cerevisiae deletion strains, locus YDL040C, strain nat1, hits give low values",0.994
same,normalized growth,"S. cerevisiae deletion strains, locus YDR001C, strain nth1, hits give low values",0.973
same,normalized growth,"S. cerevisiae deletion strains, locus YDR069C, strain doa4, hits give low values",0.958
same,normalized growth,"S. cerevisiae deletion strains, locus YDR137W, strain rgp1, hits give low values",0.975
same,normalized growth,"S. cerevisiae deletion strains, locus YDR159W, strain sac3, hits give low values",0.966
same,normalized growth,"S. cerevisiae deletion strains, locus YDR195W, strain ref2",1.02
same,normalized growth,"S. cerevisiae deletion strains, locus YDR297W, strain sur2, hits give low values",0.979
same,normalized growth,"S. cerevisiae deletion strains, locus YDR334W, strain swr1, hits give low values",0.911
same,normalized growth,"S. cerevisiae deletion strains, locus YDR335W, strain msn5, hits give low values",0.976
same,normalized growth,"S. cerevisiae deletion strains, locus YDR392W, strain spt3, hits give low values",0.962
same,normalized growth,"S. cerevisiae deletion strains, locus YEL003W, strain gim4, hits give low values",0.988
same,normalized growth,"S. cerevisiae deletion strains, locus YEL037C, strain rad23, hits give low values",0.988
same,normalized growth,"S. cerevisiae deletion strains, locus YEL061C, strain CIN8 (second series), hits give low values",0.971
same,normalized growth,"S. cerevisiae deletion strains, locus YER015W, strain faa2, hits give low values",0.987
same,normalized growth,"S. cerevisiae deletion strains, locus YER016W, strain bim1, hits give low values",0.983
same,normalized growth,"S. cerevisiae deletion strains, locus YER111C, strain swi4, hits give low values",0.971
same,normalized growth,"S. cerevisiae deletion strains, locus YER155C, strain BEM2 (second series), hits give low values",0.962
same,normalized growth,"S. cerevisiae deletion strains, locus YFR010W, strain ubp6, hits give low values",0.958
same,normalized growth,"S. cerevisiae deletion strains, locus YGL167C, strain pmr1, hits give low values",0.956
same,normalized growth,"S. cerevisiae deletion strains, locus YGL173C, strain kem1, hits give low values",0.956
same,normalized growth,"S. cerevisiae deletion strains, locus YGL227W, strain vid30, hits give low values",0.97
same,normalized growth,"S. cerevisiae deletion strains, locus YGL240W, strain doc1, hits give low values",0.959
same,normalized growth,"S. cerevisiae deletion strains, locus YGL253W, strain hxk2, hits give low values",0.965
same,normalized growth,"S. cerevisiae deletion strains, locus YHR013C, strain ard1, hits give low values",0.962
same,normalized growth,"S. cerevisiae deletion strains, locus YHR027C, strain rpn1, hits give low values",0.944
same,normalized growth,[1],0.894
same,normalized growth,"S. cerevisiae deletion strains, locus YHR079C, strain IRE1, hits give low values",0.891
same,normalized growth,"S. cerevisiae deletion strains, locus YHR142W, strain chs7, hits give low values",0.928
same,normalized growth,"S. cerevisiae deletion strains, locus YJL092W, strain hpr5, hits give low values",0.966
same,normalized growth,"S. cerevisiae deletion strains, locus YJL095W, strain BCK1 (second series), hits give low values",0.989
same,normalized growth,"S. cerevisiae deletion strains, locus YJL095W, strain BCK1, hits give low values",0.893
same,normalized growth,"S. cerevisiae deletion strains, locus YJL115W, strain asf1, hits give low values",0.945
same,normalized growth,"S. cerevisiae deletion strains, locus YJL129C, strain trk1, hits give low values",0.987
same,normalized growth,"S. cerevisiae deletion strains, locus YJL154C, strain vps35, hits give low values",0.975
same,normalized growth,"S. cerevisiae deletion strains, locus YJL164C, strain tpk1, hits give low values",1
same,normalized growth,"S. cerevisiae deletion strains, locus YJL166W, strain qcr8, hits give low values",0.969
same,normalized growth,[2],0.982
same,normalized growth,"S. cerevisiae deletion strains, locus YJR066W, strain TOR1, hits give low values",0.863
same,normalized growth,"S. cerevisiae deletion strains, locus YKL160W, strain elf1, hits give low values",0.965
same,normalized growth,"S. cerevisiae deletion strains, locus YKR026C, strain gcn3, hits give low values",0.978
same,normalized growth,"S. cerevisiae deletion strains, locus YLL001W, strain dnm1, hits give low values",0.948
same,normalized growth,"S. cerevisiae deletion strains, locus YLL026W, hits give low values",0.982
same,normalized growth,"S. cerevisiae deletion strains, locus YLL041C, strain sdh2, hits give low values",0.966
same,normalized growth,"S. cerevisiae deletion strains, locus YLR027C, strain aat2, hits give low values",0.967
same,normalized growth,"S. cerevisiae deletion strains, locus YLR113W, strain HOG1, hits give low values",0.78 (active)
same,normalized growth,"S. cerevisiae deletion strains, locus YLR221C, strain rsa3, hits give low values",0.927
same,normalized growth,"S. cerevisiae deletion strains, locus YLR258W, strain gsy2, hits give low values",0.989
same,normalized growth,"S. cerevisiae deletion strains, locus YLR262C, strain YPT6 (second series), hits give low values",0.998
same,normalized growth,"S. cerevisiae deletion strains, locus YLR320W, strain mms22, hits give low values",0.943
same,normalized growth,"S. cerevisiae deletion strains, locus YLR342W, strain FKS1, hits give low values",0.972
same,normalized growth,"S. cerevisiae deletion strains, locus YLR357W, strain rsc2, hits give low values",0.969
same,normalized growth,"S. cerevisiae deletion strains, locus YLR370C, strain arc18, hits give low values",0.949
same,normalized growth,"S. cerevisiae deletion strains, locus YLR384C, strain iki3, hits give low values",0.958
same,normalized growth,"S. cerevisiae deletion strains, locus YML120C, strain ndi1, hits give low values",0.948
same,normalized growth,"S. cerevisiae deletion strains, locus YMR058W, strain fet3, hits give low values",0.951
same,normalized growth,"S. cerevisiae deletion strains, locus YMR125W, strain sto1, hits give low values",0.98
same,normalized growth,"S. cerevisiae deletion strains, locus YMR129W, hits give low values",0.988
same,normalized growth,"S. cerevisiae deletion strains, locus YMR205C, strain PFK2, hits give low values",0.967
same,normalized growth,"S. cerevisiae deletion strains, locus YMR231W, strain pep5, hits give low values",0.987
same,normalized growth,"S. cerevisiae deletion strains, locus YNL071W, strain lat1, hits give low values",0.988
same,normalized growth,"S. cerevisiae deletion strains, locus YNL183C, strain NPR1, hits give low values",0.84
same,normalized growth,"S. cerevisiae deletion strains, locus YNL209W, strain ssb2, hits give low values",0.975
same,normalized growth,"S. cerevisiae deletion strains, locus YNL248C, strain rpa49, hits give low values",0.966
same,normalized growth,"S. cerevisiae deletion strains, locus YNL322C, strain KRE1 (second series), hits give low values",0.933
same,normalized growth,"S. cerevisiae deletion strains, locus YNR049C, strain mso1, hits give low values",0.955
same,normalized growth,"S. cerevisiae deletion strains, locus YOR001W, strain rrp6, hits give low values",0.965
same,normalized growth,"S. cerevisiae deletion strains, locus YOR070C, strain gyp1, hits give low values",0.985
same,normalized growth,"S. cerevisiae deletion strains, locus YOR080W, strain dia2, hits give low values",0.963
same,normalized growth,"S. cerevisiae deletion strains, locus YOR083W, strain WHI5, hits give low values",0.961
same,normalized growth,"S. cerevisiae deletion strains, locus YOR106W, strain vam3, hits give low values",0.923
same,normalized growth,"S. cerevisiae deletion strains, locus YOR231W, strain MKK1, hits give low values",0.86 (active)
same,normalized growth,"S. cerevisiae deletion strains, locus YOR265W, strain rbl2, hits give low values",0.981
same,normalized growth,"S. cerevisiae deletion strains, locus YOR270C, strain vph1, hits give low values",0.98
same,normalized growth,"S. cerevisiae deletion strains, locus YOR290C, strain snf2, hits give low values",0.907
same,normalized growth,"S. cerevisiae deletion strains, locus YPL051W, strain arl3, hits give low values",0.989
same,normalized growth,"S. cerevisiae deletion strains, locus YPL078C, strain atp4, hits give low values",0.974
same,normalized growth,"S. cerevisiae deletion strains, locus YPL106C, strain sse1, hits give low values",0.962
same,normalized growth,"S. cerevisiae deletion strains, locus YPL240C, strain hsp82, hits give low values",0.996
same,normalized growth,"S. cerevisiae deletion strains, locus YPL256C, strain CLN2, hits give low values",0.855
C(=C(c1ccccc1)c1ccccc1)N1CCC1,normalized growth,"S. cerevisiae deletion strains, locus YAL013W, strain DEP1, hits give low values",1
same,normalized growth,"S. cerevisiae deletion strains, locus YBR229C, strain ROT2, hits give low values",0.993
same,normalized growth,"S. cerevisiae deletion strains, locus YDL101C, strain DUN1, hits give low values",0.96
same,normalized growth,"S. cerevisiae deletion strains, locus YDL134C, strain PPH21, hits give low values",1.01
same,normalized growth,"S. cerevisiae deletion strains, locus YDR150W, strain NUM1, hits give low values",0.87
same,normalized growth,"S. cerevisiae deletion strains, locus YEL061C, strain CIN8, hits give low values",0.99
same,normalized growth,"S. cerevisiae deletion strains, locus YGR078C, strain PAC10, hits give low values",0.997
same,normalized growth,"S. cerevisiae deletion strains, locus YGR229C, strain SMI1, hits give low values",1
same,normalized growth,[1],0.972
same,normalized growth,"S. cerevisiae deletion strains, locus YHR087W, strain rtc3, hits give low values",0.984
same,normalized growth,[2],1
same,normalized growth,"S. cerevisiae deletion strains, locus YJR043C, strain POL32, hits give low values",1
same,normalized growth,"S. cerevisiae deletion strains, locus YJR075W, strain HOC1, hits give low values",0.984
same,normalized growth,"S. cerevisiae deletion strains, locus YLR039C, strain RIC1, hits give low values",1.01
same,normalized growth,"S. cerevisiae deletion strains, locus YLR058C, strain SHM2 (second series), hits give low values",0.998
same,normalized growth,"S. cerevisiae deletion strains, locus YLR085C, strain ARP6, hits give low values",0.998
same,normalized growth,"S. cerevisiae deletion strains, locus YLR262C, strain YPT6, hits give low values",1.02
same,normalized growth,"S. cerevisiae deletion strains, locus YML094W, strain GIM5, hits give low values",0.975
same,normalized growth,"S. cerevisiae deletion strains, locus YMR219W, strain ESC1, hits give low values",0.988
same,normalized growth,"S. cerevisiae deletion strains, locus YMR263W, strain SAP30, hits give low values",0.987
same,normalized growth,"S. cerevisiae deletion strains, locus YMR307W, strain GAS1, hits give low values",1.02
same,normalized growth,"S. cerevisiae deletion strains, locus YNL153C, strain GIM3, hits give low values",0.988
same,normalized growth,"S. cerevisiae deletion strains, locus YNL298W, strain CLA4 (second series), hits give low values",1
same,normalized growth,"S. cerevisiae deletion strains, locus YNL322C, strain KRE1, hits give low values",0.991
same,normalized growth,"S. cerevisiae deletion strains, locus YNR030W, strain Alg12, hits give low values",1.03
same,normalized growth,"S. cerevisiae deletion strains, locus YPL055C, strain LGE1, hits give low values",0.854
same,normalized growth,"S. cerevisiae deletion strains, locus YPL241C, strain CIN2, hits give low values",0.9
same,normalized growth,"S. cerevisiae deletion strains, locus YPR135W, strain CTF4, hits give low values",1.03
same,normalized growth,"S. cerevisiae strains, strain wild type, hits give low values",1.01

# From PubChem BioAssay AID1159580 (chemical genetic matrix, 2015)
